From the supplement of paper PMC12494721
Structures can show the parent of a compound that is named as a salt.

test system: Escherichia coli IAI1; assay: fold change of Cadaverine concentration vs plate DMSO controls (fold change (ratio)); higher = more amine produced, active = hit call of the paper (significant change in both replicates, either direction); details: incubation time: 27 h, anaerobic, 37 °C;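 for the amine columns active = adjusted P below 0.05 in both replicates with a change the same way and a mean fold change under 0.8 or over 1.25; inactive = the rest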
Outline: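 Each value is the fold change relative to DMSO-only wells on the same plate. Four gut bacterial strains were grown anaerobically in mGAM at 37 °C for 27 h in 80 µL wells, starting at OD 0.1 before a 1:1 dilution, with compounds at 20 µM final (sweeteners 50 µM). Whole cultures were extracted with cold acetonitrile/methanol containing 0.1% formic acid, centrifuged, and amines were quantified by LC–triple-quadrupole MS (dynamic MRM) against external calibration curves with within-batch drift correction. Values are means of 2 biological replicates.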

Fold change of Cadaverine concentration, inactive:
CN(C(=O)CN(CCO)CC(=O)N(C)C(C)(C)Cc1ccccc1)C(C)(C)Cc1ccccc1 [Oxethazaine] (20 µM) 1.01, CCCCC(CC)CN1C(=O)[C@@H]2[C@H](C1=O)[C@@H]1C=C[C@H]2C1 (mixture of isomers) (20 µM) 1.02, CC(=O)OCC1=C(C(=O)O)N2C(=O)[C@@H](NC(=O)Cc3cccs3)[C@H]2SC1 [Cephalothin sodium salt] (20 µM) 1.62, Cc1cc(CC(=O)O)n(C)c1C(=O)c1ccc(Cl)cc1 [Zomepirac sodium salt] (20 µM) 1.01, CC(CNC1CCCCC1)OC(=O)c1ccccc1 (centres undefined) [Hexylcaine hydrochloride] (20 µM) 0.994, CC(C)n1c(/C=C/C(O)CC(O)CC(=O)O)c(-c2ccc(F)cc2)c2ccccc21 (centres undefined) [Fluvastatin sodium salt] (20 µM) 1.07, CCCc1cc(=O)[nH]c(=S)[nH]1 [Propylthiouracil] (20 µM) 0.974, CC(=O)Nc1ccc(OCC(O)CNC(C)C)cc1 (centres undefined) [Practolol] (20 µM) 0.999, C[C@@H]1O[C@@H](O[C@H]2[C@H](Oc3cc(O)c(C(=O)CCc4ccc(O)cc4)c(O)c3)O[C@H](CO)[C@@H](O)[C@@H]2O)[C@H](O)[C@H](O)[C@H]1O [Naringin Dihydrochalcone] (50 µM) 1.13, Nc1cc(-c2ccncc2)c[nH]c1=O [Amrinone] (20 µM) 0.982, CC#CCn1c(N2CCC[C@@H](N)C2)nc2c1c(=O)n(Cc1nc(C)c3ccccc3n1)c(=O)n2C [Linagliptin] (20 µM) 0.983, CCOc1ccc2c(c1)C(C)=CC(C)(C)N2 [Ethoxyquin] (20 µM) 0.994, Cn1c(=O)c2c(ncn2C)n(C)c1=O [Caffeine] (20 µM) 1.03, C[C@]12CC[C@@H]3c4ccc(O)cc4CC[C@H]3[C@@H]1CC[C@@H]2O [Estradiol-17 beta] (20 µM) 1, CC(=O)OCC(=O)[C@@]12OC3(CCCC3)O[C@@H]1C[C@H]1[C@@H]3CCC4=CC(=O)C=C[C@]4(C)[C@@]3(F)[C@@H](O)C[C@@]12C [Amcinonide] (20 µM) 1.04, OCCN1CCN(CCCN2c3ccccc3C=Cc3ccccc32)CC1 [Opipramol dihydrochloride] (20 µM) 1.04, CC(C)[N+](C)(CCOC(=O)C1c2ccccc2Oc2ccccc21)C(C)C [Propantheline bromide] (20 µM) 1.01, C[C@H](O)[C@H](O)[C@H]1CNc2[nH]c(N)nc(=O)c2N1 [Sapropterin dihydrochloride] (20 µM) 1.03, CCN(CC)CCNC(=O)c1cc(S(C)(=O)=O)ccc1OC [Tiapride hydrochloride] (20 µM) 1.03, CNCCCN1c2ccccc2CCc2ccccc21 [Desipramine hydrochloride] (20 µM) 1.56, COc1ccccc1OCC(O)CN1CCN(CC(=O)Nc2c(C)cccc2C)CC1 (centres undefined) [Ranolazine] (20 µM) 1.01, CC(=O)c1ccc2c(c1)N(CCCN1CCC(CCO)CC1)c1ccccc1S2 [Piperacetazine] (20 µM) 0.846, Cn1cc(C(=O)Nc2ccc(F)cc2-c2ccc(Cl)c(Cl)c2)c(C(F)F)n1 (20 µM) 0.998, Nc1nc(=O)[nH]cc1F [Flucytosine] (20 µM) 0.968, O=c1oc2cc(O)ccc2s1 [Tioxolone] (20 µM) 0.989, CCN1C(=O)NC(c2ccccc2)C1=O (centres undefined) [Ethotoin] (20 µM) 0.999, C=C1/C(=C\C=C2/CCC[C@]3(C)[C@@H]([C@H](C)/C=C/[C@@H](O)C4CC4)CC[C@@H]23)C[C@@H](O)C[C@@H]1O [Calcipotriene] (20 µM) 0.969, COc1ccc([C@@H]2Sc3ccccc3N(CCN(C)C)C(=O)[C@@H]2OC(C)=O)cc1 [Diltiazem hydrochloride] (20 µM) 0.985, N#Cc1ccc(C(c2ccc(C#N)cc2)n2cncn2)cc1 [Letrozole] (20 µM) 0.964
